Among the data in PubChem BioAssay (NCI) are growth values, retold here.

Common to all, as to assay: NCI-60 one-dose screen, 48 h (100 = growth as untreated, 0 = no growth, -100 = all killed)
The test system of one experiment is NCI-H23 lung. To be noted: 10 µM unless noted.
The next experiment deals with NCI-H226 lung. To be noted: 10 µM unless noted.
The next experiment concerns NCI-H322M lung. To be noted: 10 µM unless noted.
A further experiment has as its system HOP-62 NSCLC. Conditions: 10 µM unless noted.
The subject of the next experiment is NCI-H460 lung. To be noted: 10 µM unless noted.
The test system of a further experiment is HOP-92 NSCLC. Conditions: 10 µM unless noted.
The test system of the next experiment is NCI-H522 lung. Conditions: 10 µM unless noted.
Another experiment relates to A549/ATCC NSCLC. To be noted: 10 µM unless noted.
Another experiment relates to 786-0 renal. Conditions: 10 µM unless noted.
The subject of a further experiment is COLO 205 colon. Conditions: 10 µM unless noted.
For a further experiment, the system named is DU-145 prostate. Conditions: 10 µM unless noted.
A further experiment relates to K-562 leukemia. Conditions: 10 µM unless noted.
A further experiment has as its system MALME-3M melanoma. To be noted: 10 µM unless noted.
In a further experiment the test system is MDA-MB-231 breast. Conditions: 10 µM unless noted.
The test system of a further experiment is RXF 393 renal. To be noted: 10 µM unless noted.
In a further experiment the test system is SF-268 CNS. Conditions: 10 µM unless noted.
The test system of a further experiment is SF-295 CNS. Conditions: 10 µM unless noted.
For the next experiment, the system named is SF-539 CNS. To be noted: 10 µM unless noted.
A further experiment relates to UACC-257 melanoma. To be noted: 10 µM.
A further experiment deals with M14 melanoma. To be noted: 10 µM unless noted.

The panel holds about 83,000 compounds, 20% with a hit somewhere; the sample as a whole holds those more often.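 Each cell line was grown in a 96-well plate and treated with one concentration of compound for 48 hours. Values below 10 were considered active.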 Unmarked numbers belong to inactive results. Calls of active or inactive are those of the source.

In the case of `Nc1c(C(=O)Nc2ccccc2)sc2nc3c(cc12)CCC3`, the growth in the experiment with NCI-H23 lung was 87.9%; in the experiment on NCI-H226 lung, 85.3%; with NCI-H322M lung, 101%; in the experiment with HOP-62 NSCLC it was 96.4%; in the experiment with NCI-H460 lung, 91%; in the experiment on HOP-92 NSCLC, 55.6%. The growth was 83.9% in the experiment with NCI-H522 lung; 91.2% in the experiment with A549/ATCC NSCLC; 101% with 786-0 renal; 108% with COLO 205 colon; 96.8% in the experiment with DU-145 prostate; 35.4% in the experiment with K-562 leukemia. In addition, the growth is 77.9% in the experiment on MALME-3M melanoma; 80.7% with MDA-MB-231 breast; 95.4% in the experiment with RXF 393 renal; 94% with SF-268 CNS; 106% in the experiment with SF-295 CNS; 80.2% in the experiment on SF-539 CNS. Also, the results for the growth in the experiment with UACC-257 melanoma and in the experiment with M14 melanoma were 90.5% and 69.7%, respectively.

As to `COc1ccc(-c2cn[nH]c2-c2cc(OC)c3c(c2)OCCO3)cc1`, the growth with NCI-H23 lung is 25.6%; in the experiment on NCI-H226 lung it was 57.1%; in the experiment on NCI-H322M lung it was 50.7%; with HOP-62 NSCLC, 24%; in the experiment on NCI-H460 lung, 4.65% (active); with HOP-92 NSCLC, 46.6%. Besides, the growth in the experiment with NCI-H522 lung is -22.8% (active); in the experiment with A549/ATCC NSCLC, 30%; in the experiment on 786-0 renal, 33%; in the experiment with COLO 205 colon it was -59.5% (active); with DU-145 prostate, 9.03% (active); in the experiment on K-562 leukemia it was 9.59% (active). In addition, the growth in the experiment with MALME-3M melanoma is 97.9%; in the experiment with MDA-MB-231 breast, 17.1%; in the experiment on RXF 393 renal, -14% (active); in the experiment on SF-268 CNS it was 25.1%; with SF-295 CNS, 28.7%; in the experiment on SF-539 CNS, -34.3% (active). The growth in the experiment on UACC-257 melanoma is 75%; with M14 melanoma it was 10.6%.

For the compound `CCCCCCCCCCCCCCCCC(Br)C(=O)O` (stereo not given), the growth in the experiment with NCI-H23 lung was 110%; in the experiment with NCI-H226 lung it was 95.5%; with NCI-H322M lung it was 115%; in the experiment with HOP-62 NSCLC, 92.4%; in the experiment on NCI-H460 lung it was 108%; with HOP-92 NSCLC, 120%. Also, the growth was 80.4% in the experiment on NCI-H522 lung; 103% with A549/ATCC NSCLC; 111% in the experiment with 786-0 renal; 119% in the experiment on COLO 205 colon; 116% in the experiment on DU-145 prostate; 86.1% with K-562 leukemia. For the same compound, the growth was 98.3% in the experiment on MALME-3M melanoma; 115% in the experiment on MDA-MB-231 breast; 105% in the experiment on RXF 393 renal; 112% in the experiment with SF-268 CNS; 93.8% with SF-295 CNS; 86.4% with SF-539 CNS. Moreover, the growth in the experiment on UACC-257 melanoma is 110%; in the experiment with M14 melanoma it was 101%.

In the case of `CN(C)c1ccc(-c2ccc(-c3ccc(C(=N)N)cn3)o2)cc1`, the growth is 20.9% with NCI-H23 lung; 21.3% in the experiment on NCI-H226 lung; -0.109% (active) in the experiment with NCI-H322M lung; -69.8% (active) in the experiment with HOP-62 NSCLC; -86.8% (active) with NCI-H460 lung; -61.2% (active) in the experiment with HOP-92 NSCLC. Besides, the growth is -72.9% (active) with NCI-H522 lung; -48.7% (active) in the experiment on A549/ATCC NSCLC; -66.6% (active) in the experiment with 786-0 renal; -93.7% (active) in the experiment with COLO 205 colon; -65.2% (active) in the experiment on DU-145 prostate; -46.7% (active) in the experiment with K-562 leukemia. Also, the growth in the experiment on MALME-3M melanoma is -75.5% (active); in the experiment with MDA-MB-231 breast it was -84.4% (active); with RXF 393 renal it was -81% (active); in the experiment with SF-268 CNS, -49.2% (active); with SF-295 CNS, -69.7% (active); in the experiment with SF-539 CNS, -87.4% (active). The growth is -83.8% (active) with UACC-257 melanoma and -74.4% (active) with M14 melanoma.

Turning to `Cc1ccc(S(=O)(=O)NCCCNc2nccc(-c3c(-c4ccccc4)nc4sccn34)n2)cc1`, the growth in the experiment with NCI-H23 lung was 76.2%; with NCI-H226 lung, 49.4%; in the experiment on NCI-H322M lung it was 78.4%; in the experiment with HOP-62 NSCLC, 124%; with NCI-H460 lung, 52%; with HOP-92 NSCLC, 93.8%. Further, the growth in the experiment with NCI-H522 lung is 54.1%; in the experiment on A549/ATCC NSCLC, 58.4%; with 786-0 renal, 38.7%; with COLO 205 colon, 46.6%; in the experiment with DU-145 prostate, 26.2%; with K-562 leukemia, 15.9%. Further, the growth with MALME-3M melanoma is 99.3%; in the experiment with MDA-MB-231 breast, 18.3%; in the experiment with RXF 393 renal, 65%; with SF-268 CNS it was 38.6%; with SF-295 CNS, 65.2%; in the experiment on SF-539 CNS, 82.5%. Besides, the growth was 106% with UACC-257 melanoma and 30.5% in the experiment with M14 melanoma.

As for `COc1ccc(/C=C/c2cc(N3CCOCC3)c3cc(F)c(F)cc3n2)cc1OC`, the growth in the experiment with NCI-H23 lung is 42.3%; in the experiment with NCI-H226 lung it was 34.8%; with NCI-H322M lung it was 30%; with HOP-62 NSCLC it was 63.9%; in the experiment with NCI-H460 lung, 25.2%; with HOP-92 NSCLC it was 49.7%. Further, the growth in the experiment with NCI-H522 lung was 7.5% (active); in the experiment on A549/ATCC NSCLC, 44.6%; with 786-0 renal it was 40.8%; in the experiment with COLO 205 colon, 11.8%; in the experiment with DU-145 prostate it was 48.3%; in the experiment on K-562 leukemia, 28.9%. Also, the growth was 49.3% in the experiment on MALME-3M melanoma; 45.9% in the experiment on MDA-MB-231 breast; 52.2% in the experiment with RXF 393 renal; 31.4% in the experiment on SF-268 CNS; 31.4% in the experiment on SF-295 CNS; 28.9% in the experiment with SF-539 CNS. The growth was 45.4% in the experiment on UACC-257 melanoma and 31.6% in the experiment on M14 melanoma.

In the case of `COc1ccc(NC(=O)CSc2nc3ccccc3c(=O)n2Cc2cc(OC)c(OC)c(OC)c2)cc1`, the growth in the experiment on NCI-H23 lung was 92.5%; in the experiment on NCI-H226 lung it was 88.3%; in the experiment with NCI-H322M lung it was 94.5%; in the experiment on HOP-62 NSCLC, 91.4%; in the experiment with NCI-H460 lung, 101%; with HOP-92 NSCLC, 58.8%. For the same compound, the growth is 66.7% in the experiment on NCI-H522 lung; 99.3% in the experiment on A549/ATCC NSCLC; 92.5% in the experiment on 786-0 renal; 107% in the experiment on COLO 205 colon; 95.6% with DU-145 prostate; 79.8% in the experiment on K-562 leukemia. In addition, the growth in the experiment on MALME-3M melanoma was 88.2%; in the experiment with MDA-MB-231 breast, 73.8%; in the experiment with RXF 393 renal, 82.9%; in the experiment on SF-268 CNS, 85.1%; in the experiment on SF-295 CNS, 106%; in the experiment with SF-539 CNS, 79%. Also, the values for the growth in the experiment on UACC-257 melanoma and with M14 melanoma were 94.3% and 99.4%, respectively.
